Mot1-301 SUMO: SUMOylation pathway inhibition by Mot1-301 growth rescue. S. cerevisiae Mot1-301 growth rescue, ATP luminescence, 38.5C; percent above DMSO median, 100 means doubled. growth rescue, % at 18.8 µM. 320,000 tested, 1% active. AID 2716;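 active = every valid replicate shows activation above 250% relative to neutral control wells; inactive = the rest, any valid replicate at or below 250%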
Cardio protect: protects H9c2 cardiomyocytes from peroxide injury; protection from H2O2 cell death, % at 20 µM; H2O2 injury protection, ATPLite, 2 h; 360,000 tested, 0.63% active;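 active = compounds giving at least 50% protection of heart cells from peroxide-induced death in the single-dose screen, raw or plate-pattern-corrected value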
AHR act: human AHR activation. activation, % at 5 µM. 320,000 tested, 2.5% active. AHR-responsive luciferase reporter cells, luminescence; in the data active = activation above about 47%
GRIN3A LBD mod: modulators (binders) of human NR3A ligand-binding domain | NR3A LBD differential scanning fluorimetry, Tm shift; 0% = protein alone, 100% = glycine-bound protein | Tm shift relative to glycine control, % at 25 µM | 340,000 tested, 2.5% active;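 active = melting temperature shift of at least 10% of the positive control shift, at one fixed dose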
AI-2 QS mod: modulators of Vibrio harveyi AI-2 quorum sensing system | activity change, % at 7.5 µM | 300,000 tested, 0.4% active | Vibrio harveyi JMH597 AI-2 luminescence/OD600 ratio, 9 h; hits give low values; strain lacks LuxN and CqsS sensors; 0 = neutral-control median; in the data active = activity change below about -75%, passing the limit was not always enough;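 also: luminescence divided by OD600 gain over 9 h not by final OD600 alone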
NTR1 ag: NTR1 (human) agonism; P30989; NTR1-U2OS beta-arrestin-GFP spot imaging, agonist mode; activation, % at 20 µM; 330,000 tested, 0.17% active; AID 493036;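 active = activation at or above 40% of the spot to cytoplasm intensity ratio, with at least 20 cells analyzed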
Target sequence (P30989 whole entry, looked up): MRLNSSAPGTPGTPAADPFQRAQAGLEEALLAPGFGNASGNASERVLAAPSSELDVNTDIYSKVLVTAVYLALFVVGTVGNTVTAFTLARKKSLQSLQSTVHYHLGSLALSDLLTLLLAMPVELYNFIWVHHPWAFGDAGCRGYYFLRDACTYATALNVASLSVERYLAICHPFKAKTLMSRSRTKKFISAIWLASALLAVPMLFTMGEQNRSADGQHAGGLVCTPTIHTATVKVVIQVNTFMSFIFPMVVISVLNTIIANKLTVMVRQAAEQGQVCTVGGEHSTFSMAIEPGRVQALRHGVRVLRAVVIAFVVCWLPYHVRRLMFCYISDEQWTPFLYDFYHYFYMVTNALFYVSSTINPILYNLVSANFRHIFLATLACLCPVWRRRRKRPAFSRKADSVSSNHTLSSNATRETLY
Yeast Mot1 SUMO: inhibits SUMO pathway, affecting Mot1-301 yeast growth; shares compounds with Mot1-301 SUMO; S. cerevisiae Mot1-301 galactose growth, ATP luminescence, 24 h; -100 = growth of slx-deleted rescue strain; growth activity, percent, % at 42 µM; 2,300 tested, under 10 active;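 active = Signal drops as the depositor expects, and the fitted half-maximal dose is no more than ten times the top valid tested dose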;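 also: more negative values mean stronger growth rescue toward the control strain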
Of the large screens only hits and unclear results are named; the others gave an inactive call (follow-up assays come after a bar, where shown). Most compounds without a hit are left out; they make up all but 6.2% or so of the library.

CCC(C)[C@H](N)c1nnc(SCC(=O)Nc2cccc(Cl)c2)o1 (stereo not given in full)	Mot1-301 SUMO 557.6 | Yeast Mot1 SUMO inactive
CCNCCNC(=O)c1c(O)c2c([nH]c1=O)CCCC2	Mot1-301 SUMO active | Yeast Mot1 SUMO inactive
O=C(NCCS(=O)(=O)NCc1ccccn1)c1ccccc1	none
Cc1ccc(S(=O)(=O)N2CCCC2C(=O)NCCc2ccccc2)cc1 (stereo not given)	Mot1-301 SUMO 471.2 | Yeast Mot1 SUMO inactive
CCOc1cc(C(N)=O)cc(Cl)c1OCc1ccccc1	Mot1-301 SUMO 441.6 | Yeast Mot1 SUMO inactive
Cc1[nH]c2ccccc2c1C(=O)C(=O)N1CCN(c2ccccc2F)CC1	none
Cc1[nH]n(-c2ccccc2)c(=O)c1C(c1ccccc1[N+](=O)[O-])C(C#N)C#N (stereo not given)	none
CC(C(=O)Nc1ccccc1-c1ccccc1)N1CCN(Cc2ccccc2)CC1 (stereo not given)	Mot1-301 SUMO 528 | Yeast Mot1 SUMO inactive
O=C(O)c1cccc(-c2ccc(/C=N/NC(=O)c3cccnc3)o2)c1	none
CC1CN(C(=O)c2cc([N+](=O)[O-])cc([N+](=O)[O-])c2)CC(C)O1 (stereo not given)	Mot1-301 SUMO active | Yeast Mot1 SUMO inactive
CC(C)(C)c1ccc(C(=O)COC(=O)CN2C(=O)NC3(CCCC3)C2=O)cc1	Mot1-301 SUMO 522 | Yeast Mot1 SUMO inactive
Cc1cc(-c2ccccc2)nc(Nc2nc3c(C)cccc3c(=O)[nH]2)n1	none (no result: Mot1-301 SUMO, AHR act, AI-2 QS mod, NTR1 ag)
COCCN(C(=O)C1=COCCO1)c1c(N)n(Cc2ccccc2)c(=O)[nH]c1=O	none
CCN(CC)S(=O)(=O)c1ccc(N2CCOCC2)c(NC(=O)c2ccc(N3CCCC3=O)cc2)c1	none
O=C(NCc1ccccc1Cl)c1ccc2c(c1)OCO2	Mot1-301 SUMO 650.3 | Yeast Mot1 SUMO inactive
COC(=O)c1ccc(SCC(=O)N2CCC(C)CC2)c([N+](=O)[O-])c1	Mot1-301 SUMO 836.3 | Yeast Mot1 SUMO inactive
COc1ccccc1CNCc1cc(OC)c(OC)c(OC)c1	Mot1-301 SUMO active | Yeast Mot1 SUMO inactive
N#CCC(=O)Nc1ccc(C(=O)Nc2cccc(S(=O)(=O)N3CCCC3)c2)cc1	none (no result: Mot1-301 SUMO, AHR act, GRIN3A LBD mod, AI-2 QS mod, NTR1 ag)
CCOc1ccc(OCC(=O)Nc2ccc(OC)cc2)cc1	none (no result: Mot1-301 SUMO)
O=C(Nc1ccc2[nH]ccc2c1)c1cccs1	none
Fc1cccc(Cl)c1CSc1nnc(CN2CCOCC2)n1-c1ccccc1	Mot1-301 SUMO 551 | Yeast Mot1 SUMO inactive
CN(C(=O)COC(=O)c1cc2ccccc2cc1O)c1c(N)n(Cc2ccccc2)c(=O)[nH]c1=O	Mot1-301 SUMO 426.7 (no result: AI-2 QS mod) | Yeast Mot1 SUMO inactive
CCN(C(=O)CCS(=O)(=O)c1ccc2c(c1)oc(=O)n2C)c1ccc(OC)cc1	Mot1-301 SUMO 378.1 | Yeast Mot1 SUMO inactive
COc1ccc(CCNC(=O)CC2C(=O)NCCN2CC(C)(C)C)cc1 (stereo not given)	Mot1-301 SUMO 769.6 | Yeast Mot1 SUMO inactive
COc1ccc(OC)c(-c2cc(C(=O)Nc3c(C)nn(Cc4ccccc4Cl)c3C)no2)c1	Mot1-301 SUMO 570.9 | Yeast Mot1 SUMO inactive
CSc1nsc(SCC(=O)Nc2cccc(C(=O)O)c2)n1	Mot1-301 SUMO 782.0 | Yeast Mot1 SUMO inactive
O=C(CCCC(=O)N/N=C/c1ccccc1C(=O)O)N/N=C/c1ccccc1C(=O)O	Mot1-301 SUMO 419 | Yeast Mot1 SUMO inactive
CCCNC(=O)COC(=O)CCC(=O)c1cccs1	Mot1-301 SUMO 422 | Yeast Mot1 SUMO inactive
Cc1ccc(NS(=O)(=O)c2csc(C(N)=O)c2)cc1C	Mot1-301 SUMO 369 | Yeast Mot1 SUMO inactive
CCc1nc2ccc(C(=O)NCCC(C)C)cn2c1N(CC)CCN(C)C	none (no result: Mot1-301 SUMO, AHR act, GRIN3A LBD mod, AI-2 QS mod, NTR1 ag)
CCSc1nnc(NC(=O)c2cnccn2)s1	none (no result: Cardio protect, GRIN3A LBD mod)
COc1ccc2c(c1)[C@H]1[C@H](CO2)[C@H](c2ccccc2)[C@]2(C)C(=O)Nc3ccc(Cl)cc3C(=O)N12	none (no result: Mot1-301 SUMO, AHR act, AI-2 QS mod, NTR1 ag)
COc1ccccc1Cc1c(C(C)(C)C)nc2c3ccccc3ccn12	none (no result: Mot1-301 SUMO, AHR act, GRIN3A LBD mod, AI-2 QS mod, NTR1 ag)
COc1ccc(C2C(C#N)C(C#N)N3CCCN23)cc1 (stereo not given)	none
COc1cccc(/C=N/NC(=O)c2cc3c(OC)c(OC)ccc3[nH]2)c1OC	none (no result: Mot1-301 SUMO, AHR act, NTR1 ag)
CCCCc1nnc(NC(=O)c2ccccc2OCc2c(C)noc2C)s1	none
CCC(NC(=O)c1ccccc1NC(=O)c1ccco1)C(=O)NC1CCCCC1 (stereo not given)	Mot1-301 SUMO 381.0 | Yeast Mot1 SUMO inactive
Cc1ccc(C)c(N2CCN(C(=O)c3ccc4nsnc4c3)CC2)c1	none
O=C(CCCn1cnc([N+](=O)[O-])n1)Nc1cccc2ccccc12	Mot1-301 SUMO 408.2 | Yeast Mot1 SUMO inactive
CC(CCc1ccccc1)NC(=O)CCc1cn(C)c2ccccc12 (stereo not given)	none
CCOC(=O)N1CCN(C(=O)c2ccc3ccccc3c2)CC1	Mot1-301 SUMO 379.2 | Yeast Mot1 SUMO inactive
CCc1c(C2(O)CCCCC2)[nH]c2ccc(C(F)(F)F)cc12	none
Cc1cc(-c2ccc(C(C)C)c(S(=O)(=O)N3CC(=O)Nc4ccccc43)c2)on1	Mot1-301 SUMO 580.6 | Yeast Mot1 SUMO inactive
Cc1ccc(NC(=O)c2oc3ccccc3c2COC(C)C)cc1S(=O)(=O)N1CCOCC1	none (no result: AI-2 QS mod)
CCCc1cc(=O)oc2cc(OC(C)C(=O)NCC3CCC(C(=O)O)CC3)ccc12 (stereo not given)	none
Fc1ccc2nncc(SCc3ccccc3Cl)c2c1	none (no result: Mot1-301 SUMO, AHR act, AI-2 QS mod, NTR1 ag)
CCOC(=O)c1sc(NC(=O)CSc2nc3c(cc2C#N)CCCCC3)c(C#N)c1C	none
Cc1cccc(N2C(=O)/C(=C/c3cccnc3)SC2=S)c1	Mot1-301 SUMO 939 | Yeast Mot1 SUMO inactive
CNc1csc(C)c(C)c1=O	Mot1-301 SUMO 447.8 | Yeast Mot1 SUMO inactive
CCOC(=O)C1=C(CC)Nc2ccccc2N=C1NC(=O)c1cc(S(=O)(=O)N2CCOCC2)ccc1C	none (no result: AI-2 QS mod)
CN(CC(=O)Nc1c(Cl)cccc1Cl)C(=O)C1CSC2(C)CCC(=O)N12 (stereo not given)	none
O=C(c1ccccc1F)N1CCCc2ccccc21	Mot1-301 SUMO 495 | Yeast Mot1 SUMO inactive
C=CCSc1nc2sc3c(c2c(=O)n1CC=C)CCc1ccccc1-3	none

Screens deposited in PubChem by several laboratories.
